The results in this text go back to PubChem BioAssay (NCATS).

Results filed as inconclusive are left out. Active and inactive are the calls of the source. Calls come from the whole dose curve; as a rule, active = well fitted inhibition curve with a large enough effect; inconclusive = small, poorly fitted or top-dose-only effect; inactive = flat fitted curve, though single readings scatter.
% is set by controls: 0 for no effect and ±100 for the full control effect; potency is the fitted concentration of half-maximal effect.

The subject of this experiment is CRL-7250. As to the kind of experiment: Cytotoxic Profiling of Annotated Libraries Using Quantitative High-Throughput Screening (AID 1296008). Note: nearly all actives have a fitted effect of over 60% in size. Particulars: Five cell lines viability, CellTiter-Glo ATP luminescence, 48-72 h; max response: hits give low values. Put shortly:
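Cells exposed to compounds for 48 or 72 hr at 37 degrees Celsius. Viability read as ATP-coupled luminescence with CellTiter-Glo after 10 min at room temperature.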
Background: ATP-based viability assays read luminescence as a measure of living cells.
As for `Cc1cc2c(F)c(Oc3ncnn4cc(OCC(C)O)c(C)c34)ccc2[nH]1` (centres undefined), the max response was -24.6% (inactive). `CC(C)C(C(=O)N(C)C(C)C(N)=O)N(C)C(=O)C1CCCN1C(=O)/C=C/C=C/C(O)C(C)O` (centres undefined): the call was inactive. Still for that read-out and setting: under `O=C1NC(Cc2ccccc2)C(=O)N2CCCC12` (centres undefined) stands “inactive”.

Regarding `O=C(CCc1nnc2n(Cc3ccc(Cl)cc3)c(=O)c3ccccc3n12)NCCC1=CCCCC1`, the max response was -19.2% (inactive). The same measure, in the same setting: under `CCCC1(c2ccccc2)NC(=O)N(CC(=O)N(C)Cc2c(F)cccc2Cl)C1=O` (centres undefined) stands -1.75% (inactive). For the compound `C[C@@H]1CC[C@]2(C(=O)OC3OC(CO)C(O)C(O)C3O)CC[C@]3(C)C(=CCC4[C@@]5(C)CC[C@H](O)[C@](C)(C(=O)O)C5CC[C@]43C)C2[C@]1(C)O` (some centres undefined), the compound was called inactive. Regarding `C=C(C(=O)O)C1CCC2(C)CCC(O)C(C)(O)C2C1` (centres undefined), the max response was -18% (inactive). As for `CNS(=O)(=O)c1ccccc1Nc1nc(Nc2ccc(N3CCN(C)CC3)cc2OC)ncc1Cl`, the Potency was 1460 nM (active). Turning to `COC(=O)c1ccc(OC(CO)C(O)c2ccc(O)c(OC)c2)c(OC)c1` (centres undefined), the max response was 0.832% (inactive). Turning to `CC1CCC2(C(=O)O)CCC3(C)C(=CCC4C5(C)CCC(O)C(C)(CO)C5CCC43C)C2C1(C)O` (centres undefined), the max response was 0.977% (inactive). The same measure, in the same setting: to `CC1CCN(C(=O)CC#N)CC1N(C)c1ncnc2[nH]ccc12` (centres undefined) belongs 0.271% (inactive); to `C[C@@H]1O[C@@H](O[C@H]2[C@H](O)[C@@H](O[C@@H]3O[C@H](CO)[C@@H](O)[C@H](O[C@@H]4O[C@H](CO)[C@@H](O)[C@H](O)[C@H]4O)[C@H]3O)[C@H](O[C@H]3CC[C@@]4(C)C(=CC[C@@H]5C4CC[C@@]4(C)C5C[C@@H]5OC6(CC[C@@](C)(CO[C@@H]7O[C@H](CO)[C@@H](O)[C@H](O)[C@H]7O)O6)[C@@H](C)[C@@H]54)C3)O[C@@H]2CO)[C@H](O)[C@H](O)[C@H]1OC1OC(CO)C(O)C(O)C1O` (some centres undefined), -6.48% (inactive). As for `CC(=O)NCC(=O)N1C2CCC1c1cc(Nc3ncc(C(F)(F)F)c(NC4CCC4)n3)ccc12` (centres undefined), the Potency was 1640 nM (active).

For the compound `CC(NC(=O)CCc1nc2ccccc2c(=O)[nH]1)c1ccccc1` (centres undefined), the max response was -18.4% (inactive).

For the compound `C[C@@H]1O[C@@H](O[C@H]2[C@H](O[C@H]3[C@H](O[C@H]4CC[C@@]5(C)C(CC[C@]6(C)C5CC=C5[C@@H]7CC(C)(C)C[C@@H](O)[C@]7(C)CC[C@]56C)[C@@]4(C)CO)O[C@H](C(=O)O)[C@@H](O)[C@@H]3O)OC[C@H](O)[C@@H]2O)[C@H](O)[C@H](O)[C@H]1O` (some centres undefined), the max response is -3.42% (inactive).

Consider `COc1cc(C2Oc3c(OC)cc(CCCO)cc3C2CO)ccc1O[C@H]1O[C@H](C)[C@@H](O)[C@H](O)[C@@H]1O` (some centres undefined), for which the outcome was inactive. For `COC(=O)/C=C/C12COC(C)(C)C1C(O)C(OC(C)=O)C1(C)C2CCC2(C)C(c3ccoc3)OC(=O)C3OC321` (centres undefined), the max response was -1.53% (inactive). Turning to `Cn1cc(-c2ccc3nnc(Sc4ccc5nn(C)cc5c4)n3n2)cn1`, the max response was -2.56% (inactive).

Consider `COC(=O)C1=CO[C@@H](O[C@@H]2O[C@H](CO[C@@H]3O[C@H](COC(=O)/C=C/c4cc(OC)c(O)c(OC)c4)[C@@H](O)[C@H](O)[C@H]3O)[C@@H](O)[C@H](O)[C@H]2O)[C@@H]2C(CO)=CC[C@H]12`, for which the max response was -3.63% (inactive). With `CC1=C(/C=C/C(C)=C\C=C\C(C)=C/C(=O)O)C(C)(C)CCC1`, the max response was -50.6% (inactive).

Take `Cc1nc2sc(C(=O)NCc3ccncc3)c(N)c2c(C)c1Cl`: the max response was 0.486% (inactive). Take `CCn1c(=O)c(-c2ccn[nH]2)cc2c(C)nc(N)nc21`: the Potency was 2310 nM (active).

In the case of `NC(=O)C(CCC(F)(F)F)N(Cc1ccc(-c2ncon2)cc1F)S(=O)(=O)c1ccc(Cl)cc1` (centres undefined), the max response was -7.08% (inactive). Consider `CN1CCc2nc(C(=O)N[C@@H]3C[C@@H](C(=O)N(C)C)CC[C@@H]3NC(=O)C(=O)Nc3ccc(Cl)cn3)sc2C1`, for which the max response is 3.08% (inactive). The same measure, in the same setting: under `C=CCC1=C[C@]2(OC)[C@H](C)[C@@H](c3ccc(O)c(OC)c3)O[C@]2(OC)CC1=O` stands -0.729% (inactive); under `CC1(C)[C@@H](O)CC[C@]2(C)[C@H]3CC=C4[C@@H]5C[C@](C)(C(=O)O)CC[C@]5(C)CC[C@@]4(C)[C@]3(C)CC[C@@H]12`, -5.83% (inactive); under `CC1=CCC2C(C)(C)CCC[C@]2(C)[C@@]12CC[C@](C)(CC(=O)O)O2` (some centres undefined), -19.8% (inactive). As for `CC(O)CCC1C(CO[C@@H]2O[C@H](CO)[C@@H](O)[C@H](O)[C@H]2O)CC(O)CC1(C)C` (some centres undefined), the outcome was inactive. Consider `Nc1nccn2c(C3CCC(C(=O)O)CC3)nc(-c3cc4cccc(Cl)c4[nH]3)c12` (centres undefined), for which the Potency is 1460 nM (active). `C=C1CC2C(C)(CCC(=O)O)C(C(C)(C)O)CCC2(C)C2C(=O)OC(C)(C(=O)OC)C(=O)C12C` (centres undefined): the max response is -2.01% (inactive). Same read-out and setting: to `CCCN1CCC(c2cccc(S(C)(=O)=O)c2)CC1` belongs -0.494% (inactive); to `C[C@@H]1CC[C@]2(C(=O)O)CC[C@]3(C)C(=CCC4[C@@]5(C)C[C@@H](O)[C@H](O)[C@@](C)(CO)C5CC[C@]43C)C2[C@]1(C)O` (some centres undefined), -3.26% (inactive). The same measure, in the same setting: under `CCNC(=O)Nc1ncc(-c2cc(-c3c(C)cc(OC)cc3C)nc(-c3cnccn3)n2)s1` stands -11.4% (inactive); under `Cc1ccc(-c2c(C(=O)CF)n(CCCO)c3ncnc(N)c23)cc1`, -0.58% (inactive). Consider `CC1CC[C@]2(C(=O)O)CC[C@]3(C(=O)O)C(=CCC4[C@@]5(C)CC[C@H](OC6OC(C)C(O)C(OC7OC(CO)C(O)C(O)C7O)C6O)C(C)(C)C5CC[C@]43C)C2C1C` (some centres undefined), for which the max response is -0.92% (inactive).

`CC(C)(C)Nc1nc(Nc2ccc(C(N)=O)cc2)cc(N)c1C#N`: the Potency was 13000 nM (active). As for `C[C@@H]1C[C@@H]([C@@H](O)C(C)(C)O)O[C@H]2C[C@@]3(C)C(=C12)C[C@H](O)[C@H]1[C@@]2(C)CCC(=O)C(C)(C)C2CC[C@@]13C` (some centres undefined), the max response is 0.566% (inactive).

As to `NCCCNc1ccc(Nc2nccc(Nc3cc(C4CC4)[nH]n3)n2)cc1`, the Potency was 731 nM (active).

On to `CC1(c2nc3c(C(N)=O)cccc3[nH]2)CCCN1` (centres undefined), for which the max response is -7.72% (inactive).
